Screen size: about 5,500 compounds; about 2,000 (36%) were called active. Another 18% or so got no clear call; they are omitted. No stated cut-off is given here; in the data, active means normalized growth mostly below about 0.91 (no sharp cut-off); inconclusive means no clear call, values can overlap the other calls; inactive means mostly above about 0.92. The list shows a part of the results.
Test: chemical genetic growth profiling, strain panel (AID 1159580);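 further: tested at 20 µM; growth read once vehicle control cultures reached saturation at 30 °C; 1 = growth at the plate median or of vehicle wells; lower values mean less growth of the strain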
Conditions: S. cerevisiae deletion strains, growth OD
[1] = locus YGR229C, strain SMI1, active compounds read low
[2] = locus YMR307W, strain GAS1, active compounds read low
[3] = locus YNL153C, strain GIM3, active compounds read low
[4] = locus YAR019C, strain CDC15, active compounds read low
[5] = locus YBL105C, strain PKC1, active compounds read low
[6] = locus YBR135W, strain CKS1, active compounds read low
[7] = locus YBR136W, strain MEC1, active compounds read low
[8] = locus YBR160W, strain CDC28, active compounds read low
[9] = locus YDL017W, strain CDC7, active compounds read low
[10] = locus YDL028C, strain MPS1, active compounds read low
[11] = locus YDL101C, strain DUN1, active compounds read low
[12] = locus YDL108W, strain KIN28, active compounds read low
[13] = locus YDL132W, strain cdc53, active compounds read low
[14] = locus YDL214C, strain PRR2, active compounds read low
[15] = locus YDR052C, strain DBF4, active compounds read low
[16] = locus YDR054C, strain cdc34, active compounds read low
[17] = locus YDR226W, strain ADK1, active compounds read low
[18] = locus YDR477W, strain SNF1, active compounds read low
[19] = locus YER123W, strain YCK3, active compounds read low
[20] = locus YER133W, strain GLC7, active compounds read low
[21] = locus YFL009W, strain cdc4, active compounds read low
[22] = locus YFL029C, strain CAK1, active compounds read low
[23] = locus YFR003C, strain YPI1, active compounds read low
[24] = locus YFR019W, strain FAB1, active compounds read low
[25] = locus YFR028C, strain CDC14, active compounds read low
[26] = locus YGR040W, strain KSS1, active compounds read low
[27] = locus YGR052W, strain FMP48, active compounds read low
[28] = locus YGR092W, strain DBF2, active compounds read low
[29] = locus YHR030C, strain SLT2, active compounds read low
[30] = locus YHR079C, strain IRE1, active compounds read low
[31] = locus YHR082C, strain KSP1, active compounds read low
[32] = locus YHR205W, strain SCH9, active compounds read low
[33] = locus YIL147C, strain SLN1, active compounds read low
[34] = locus YJL095W, strain BCK1, active compounds read low
[35] = locus YJL128C, strain PBS2, active compounds read low
[36] = locus YJL157C, strain FAR1, active compounds read low
[37] = locus YJR016C, strain ILV3, active compounds read low
[38] = locus YJR066W, strain TOR1 (second series), active compounds read low
[39] = locus YJR066W, strain TOR1, active compounds read low
[40] = locus YKL048C, strain ELM1, active compounds read low
[41] = locus YKL067W, strain YNK1, active compounds read low
[42] = locus YKL101W, strain HSL1, active compounds read low
[43] = locus YKL193C, strain SDS22, active compounds read low
[44] = locus YKL203C, strain TOR2, active compounds read low
[45] = locus YLR113W, strain HOG1, active compounds read low
[46] = locus YLR133W, strain CKI1, active compounds read low
[47] = locus YLR403W, strain SFP1, active compounds read low
[48] = locus YML070W, strain DAK1, active compounds read low
[49] = locus YMR001C, strain CDC5, active compounds read low
[50] = locus YMR205C, strain PFK2 (second series), active compounds read low
[51] = locus YMR277W, strain FCP1, active compounds read low
[52] = locus YNL006W, strain LST8, active compounds read low
[53] = locus YNL020C, strain ARK1, active compounds read low
[54] = locus YNL161W, strain CBK1, active compounds read low
[55] = locus YNL183C, strain NPR1, active compounds read low
[56] = locus YNL207W, strain RIO2, active compounds read low
[57] = locus YNL222W, strain SSU72, active compounds read low
[58] = locus YNL307C, strain MCK1 (second series), active compounds read low
[59] = locus YOL078W, strain AVO1, active compounds read low
[60] = locus YOL136C, strain PFK27, active compounds read low
[61] = locus YOR061W, strain CKA2, active compounds read low
[62] = locus YOR119C, strain RIO1, active compounds read low
[63] = locus YOR231W, strain MKK1, active compounds read low
[64] = locus YOR329C, strain SCD5, active compounds read low
[65] = locus YPL031C, strain PHO85, active compounds read low
[66] = locus YPL153C, strain RAD53, active compounds read low
[67] = locus YPL204W, strain HRR25, active compounds read low
[68] = locus YPL209C, strain IPL1, active compounds read low
[69] = locus YPL256C, strain CLN2, active compounds read low
[70] = locus YPR025C, strain CCL1, active compounds read low
[71] = locus YPR106W, strain ISR1, active compounds read low
[72] = locus YPR111W, strain DBF20, active compounds read low
[73] = strain NNK1, active compounds read low
[74] = strain TSCII, active compounds read low

Measured: normalized growth

CCCCCCC/C=C\CCCCCCCCC(=O)O
inactive: locus YAL040C, strain CLN3, active compounds read low 1.01 | locus YCL061C, strain MRC1 (second series), active compounds read low 1.01 | locus YDR363W, strain ESC2, active compounds read low 1.02 | locus YER002W, strain NOP16, active compounds read low 1.03 | [1] 1.01 | [2] 1.01 | [3] 0.946 | locus YNL175C, strain NOP13, active compounds read low 0.996 | locus YNL197C, strain WHI3, active compounds read low 1.01 | locus YNL224C, strain SQS1, active compounds read low 1.01 | locus YOR083W, strain WHI5 (second series), active compounds read low 1.01

O=C(NCc1ccc(F)c(Cl)c1)Nc1csc([N+](=O)[O-])c1
inactive: [4] 0.984 | [5] 0.979 | [6] 0.987 | [7] 0.965 | [8] 0.981 | [9] 0.981 | [10] 0.98 | [11] 0.984 | [12] 0.975 | [13] 0.989 | [14] 0.975 | [15] 0.985 | [16] 0.989 | [17] 0.986 | [18] 0.977 | [19] 0.917 | [20] 0.965 | [21] 0.989 | [22] 0.967 | [23] 0.984 | [24] 0.951 | [25] 0.977 | [26] 0.976 | [27] 1.02 | [28] 0.96 | [29] 0.906 | [30] 0.958 | [31] 0.99 | [32] 0.932 | [33] 0.983 | [34] 0.963 | [35] 0.957 | [36] 0.987 | [37] 0.99 | [38] 0.952 | [39] 0.987 | [40] 0.98 | [41] 0.973 | [42] 0.947 | [43] 0.987 | [44] 1.03 | [45] 0.922 | [46] 0.962 | [47] 0.948 | [48] 0.938 | [49] 0.99 | [50] 0.962 | [51] 0.991 | [52] 0.993 | [53] 0.972 | [54] 0.983 | [55] 0.957 | [56] 0.981 | [57] 0.988 | [58] 0.973 | [59] 0.983 | [60] 0.942 | [61] 0.966 | [62] 1.01 | [63] 0.939 | [64] 0.981 | [65] 0.983 | [66] 0.969 | [67] 0.981 | [68] 0.981 | [69] 0.916 | [70] 0.989 | [71] 0.978 | [72] 0.977 | [73] 0.99 | [74] 0.981

CC(=O)c1csc([N+](=O)[O-])c1
inactive: locus YAL013W, strain DEP1, active compounds read low 1.01 | locus YBR229C, strain ROT2, active compounds read low 1.02 | [11] 0.951 | locus YDL134C, strain PPH21, active compounds read low 1 | locus YDR150W, strain NUM1, active compounds read low 0.921 | locus YEL061C, strain CIN8, active compounds read low 1.02 | locus YGR078C, strain PAC10, active compounds read low 0.975 | [1] 1.01 | [29] 1.08 | locus YHR087W, strain rtc3, active compounds read low 1.02 | locus YJL187C, strain SWE1, active compounds read low 0.983 | locus YJR043C, strain POL32, active compounds read low 1 | locus YJR075W, strain HOC1, active compounds read low 0.99 | locus YKL190W, strain CNB1, active compounds read low 1.01 | locus YLR039C, strain RIC1, active compounds read low 1 | locus YLR058C, strain SHM2 (second series), active compounds read low 0.998 | locus YLR085C, strain ARP6, active compounds read low 0.89 | locus YLR262C, strain YPT6, active compounds read low 0.976 | locus YML094W, strain GIM5, active compounds read low 1.02 | locus YMR219W, strain ESC1, active compounds read low 0.996 | locus YMR263W, strain SAP30, active compounds read low 1.01 | [2] 1.03 | [3] 0.947 | locus YNL298W, strain CLA4 (second series), active compounds read low 1.02 | locus YNL322C, strain KRE1, active compounds read low 1.01 | locus YNR030W, strain Alg12, active compounds read low 1.02 | locus YPL055C, strain LGE1, active compounds read low 0.996 | locus YPL241C, strain CIN2, active compounds read low 1.09 | locus YPR135W, strain CTF4, active compounds read low 0.988

O=C(Nc1ccc(Cl)cc1)c1csc([N+](=O)[O-])c1
active: [29] 0.583 | [45] 0.596 | [69] 0.712
inactive: [4] 0.92 | [5] 0.93 | [6] 0.931 | [7] 0.927 | [8] 0.933 | [9] 0.938 | [10] 0.922 | [11] 0.943 | [12] 0.929 | [13] 0.908 | [14] 0.874 | [15] 0.936 | [16] 0.901 | [17] 0.923 | [18] 0.803 | [19] 0.795 | [20] 0.764 | [21] 0.913 | [22] 0.919 | [23] 0.924 | [24] 0.918 | [25] 0.915 | [26] 0.797 | [27] 0.826 | [28] 0.545 | [30] 0.764 | [31] 0.891 | [32] 0.786 | [33] 0.923 | [34] 0.697 | [35] 0.935 | [36] 0.827 | [37] 0.926 | [38] 0.752 | [39] 0.759 | [40] 0.874 | [41] 0.894 | [42] 0.894 | [43] 0.92 | [44] 0.857 | [46] 0.873 | [47] 0.79 | [48] 0.832 | [49] 0.92 | [50] 0.862 | [51] 0.914 | [52] 0.921 | [53] 0.863 | [54] 0.933 | [55] 0.829 | [56] 0.908 | [57] 0.919 | [58] 0.818 | [59] 0.923 | [60] 0.861 | [61] 0.882 | [62] 0.86 | [63] 0.825 | [64] 0.924 | [65] 0.773 | [66] 0.795 | [67] 0.757 | [68] 0.926 | [70] 0.929 | [71] 0.94 | [72] 0.925 | [73] 0.944 | [74] 0.928

— PubChem BioAssay AID1159580 (chemical genetic matrix, 2015)
